# Experimental data taken from PubChem BioAssay (Tox21).
# Records with an inconclusive call do not appear. Where a call stands in place of a potency, no number is given. A number with no mark means an inactive call. Activity calls are given as the source filed them. Unless noted, calls come from the whole dose curve; as a rule, active = well fitted curve in the direction sought with a large enough effect in the repeat runs; inconclusive = weak or mixed curves; inactive = no such curve, though single readings can be large; an effect the other way counts as inactive or inconclusive.
# Legend:
# [1] = qHTS assay to identify small molecule antagonists of the estrogen related receptor (ERR) signaling pathway from Tox21 library - cell viability counter screen (AID 1224834); note: nearly all actives have a fitted effect of over 30% in size
# Procedure, shortened: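 ERR cells, 2,000/well; 6 h settle at 37 C/5% CO2; pin-tool compound transfer in DMSO; 17.5 h at 37 C; CellTiter-Fluor, 30 min; fluorescence intensity.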
# [2] = target: Luciferin 4-monooxygenase (Photinus pyralis) (UniProt P08659); experiment: qHTS assay to identify small molecule inhibitors of firefly luciferase (AID 1224835); note: nearly all actives have a fitted effect of over 25% in size; note: potency is the fitted concentration of half-maximal effect; for activity change, negative = inhibition: series mostly up to about 120 µM
# Procedure, shortened: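 Biochemical qHTS: compounds run as interplate titrations against purified firefly enzyme, with D-luciferin and ATP each at its KM concentration. Light output recorded by CCD imaging.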
# [3] = qHTS assay to identify small molecule agonists of the constitutive androstane receptor (CAR) signaling pathway - cell viability counter screen (AID 1224836); note: series mostly up to about 92 µM; nearly all actives have a fitted effect of over 45% in size
# Procedure, shortened: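 Double-stable HepG2 hepatoma cells (hCAR plus CYP2B6-2.2kb) are treated for 23 h at 37 C with test compounds in 15-point concentration series. PK11195 at 0.75 uM final is co-added. Cell viability is quantified by CellTiter-Fluor.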
# [4] = qHTS assay to identify small molecule antagonists of the constitutive androstane receptor (CAR) signaling pathway - cell viability counter screen (AID 1224837); note: series mostly up to about 92 µM; nearly all actives have a fitted effect of over 45% in size
# Procedure, shortened: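 Viability was measured with CellTiter-Fluor in a HepG2 line carrying stably transfected hCAR and a CYP2B6-2.2kb construct. Cells were exposed for 23 hr at 37 C to 15 compound concentrations with 50 nM CITCO as agonist.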
# [5] = qHTS assay to identify small molecule antagonists of the estrogen related receptor signaling pathway with the pleiotropic PPARgamma coactivator (PGC) from Tox21 10K library - cell viability counter screen (AID 1224840; active = well fitted cell-killing curve with a large enough effect in the repeat runs, not every such curve was filed as active; note: nearly all actives have a fitted effect of over 40% in size)
# Procedure, shortened: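 Multiplexed viability counter screen in the PGC/ERR cell line: cells treated with DMSO-dissolved compounds for 17.5 hours at 37 C, then viability measured as CellTiter-Fluor fluorescence.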
# [6] = qHTS assay to identify small molecule agonists of the estrogen related receptor signaling pathway with the pleiotropic PPARgamma coactivator (PGC) from Tox21 10K library (AID 1224842); note: nearly all actives have a fitted effect of over 15% in size
# Procedure, shortened: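 PGC/ERR reporter cell line, 2,000 cells per well, incubated 6 h at 37 C before 23 nL compound in DMSO was added. After 18 h at 37 C, One-Glo luminescence read following 30 min at room temperature.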
# [7] = qHTS assay to identify small molecule antagonists of the estrogen related receptor signaling pathway with the pleiotropic PPARgamma coactivator (PGC) from Tox21 10K library (AID 1224841; call rule not given here; note: series mostly up to about 92 µM; actives are mostly falling curves and most rising ones were filed inactive; nearly all actives have a fitted effect of over 50% in size)
# Procedure, shortened: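 Steps: plate 2,000 PGC/ERR cells per well; incubate 6 h at 37 C with 5% CO2; transfer compounds from DMSO stocks by pin tool; incubate 18 h at 37 C; add One-Glo; measure luminescence 30 min later.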
# [8] = target: Nuclear receptor subfamily 1 group I member 3 (Homo sapiens) (UniProt Q14994); experiment: qHTS assay to identify small molecule antagonists of the constitutive androstane receptor (CAR) signaling pathway (AID 1224838);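 note: HepG2 cells stably expressing hCAR with CYP2B6 luciferase reporter stimulated by CITCO; nearly all actives have a fitted effect of over 40% in size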
# Procedure, shortened: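 Antagonist mode used CITCO at a final 50 nM to activate CAR in human hepatoma HepG2 cells carrying stable hCAR and a 2.2 kb CYP2B6 promoter-luciferase construct. Compounds were tested at 15 concentrations over 24 h, with luminescence as the end point.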
# [9] = target: Nuclear receptor subfamily 1 group I member 3 (Homo sapiens) (UniProt Q14994); experiment: qHTS assay to identify small molecule agonists of the constitutive androstane receptor (CAR) signaling pathway (AID 1224839); note: series mostly up to about 92 µM; nearly all actives have a fitted effect of over 15% in size
# Procedure, shortened: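 Readout: firefly luciferase luminescence via ONE-Glo. System: HepG2 double-stable for hCAR and CYP2B6-2.2kb. Conditions: 15-point compound titration, PK11195 at 0.75 uM final, 24 h incubation.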
# Luciferin 4-monooxygenase (Photinus pyralis), sequence (P08659 whole entry, looked up): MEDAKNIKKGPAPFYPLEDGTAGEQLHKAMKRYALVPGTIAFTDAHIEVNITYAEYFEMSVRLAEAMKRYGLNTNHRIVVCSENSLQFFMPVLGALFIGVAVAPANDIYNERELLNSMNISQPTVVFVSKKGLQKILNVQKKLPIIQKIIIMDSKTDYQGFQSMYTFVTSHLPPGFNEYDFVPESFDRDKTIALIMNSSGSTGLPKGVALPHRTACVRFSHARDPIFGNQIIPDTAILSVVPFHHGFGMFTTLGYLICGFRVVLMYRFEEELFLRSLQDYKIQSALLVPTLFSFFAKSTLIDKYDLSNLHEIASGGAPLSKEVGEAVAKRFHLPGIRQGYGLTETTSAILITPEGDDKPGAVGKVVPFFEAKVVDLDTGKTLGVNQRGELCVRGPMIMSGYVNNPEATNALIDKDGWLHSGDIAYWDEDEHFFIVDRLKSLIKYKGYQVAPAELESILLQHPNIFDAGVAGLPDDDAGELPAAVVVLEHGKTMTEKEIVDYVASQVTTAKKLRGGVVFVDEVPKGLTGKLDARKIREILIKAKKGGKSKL
# Nuclear receptor subfamily 1 group I member 3 (Homo sapiens), sequence (Q14994 whole entry, looked up): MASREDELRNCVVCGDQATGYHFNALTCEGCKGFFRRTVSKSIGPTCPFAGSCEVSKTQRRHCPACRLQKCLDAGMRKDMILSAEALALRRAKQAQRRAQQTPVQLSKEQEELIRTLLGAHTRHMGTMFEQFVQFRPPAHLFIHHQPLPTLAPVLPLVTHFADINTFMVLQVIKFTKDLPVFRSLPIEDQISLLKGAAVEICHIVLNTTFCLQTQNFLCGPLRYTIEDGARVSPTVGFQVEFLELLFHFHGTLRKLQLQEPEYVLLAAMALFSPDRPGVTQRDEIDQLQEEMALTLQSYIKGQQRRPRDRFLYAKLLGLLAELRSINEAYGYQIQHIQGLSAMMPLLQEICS
smiles,measurement,setting,value
C=C(C)[C@@H]1CCC2=CC(=O)C[C@@H](C)[C@]2(C)C1,Potency,[1],inactive
same,Potency,[2],inactive
same,outcome,[3],inactive
same,outcome,[4],inactive
same,outcome,[5],inactive
same,Potency,[6],inactive
CN1[C@@H]2CC[C@H]1CC(NC(=O)n1c(=O)[nH]c3ccccc31)C2 (stereo partly drawn),Potency,[1],inactive
same,Potency,[2],inactive
same,outcome,[3],inactive
same,outcome,[4],inactive
same,outcome,[5],inactive
same,Potency,[7],inactive
same,Potency,[6],inactive
CCCCCCCCCCCl,Potency,[1],inactive
same,Potency,[2],inactive
same,outcome,[3],inactive
same,outcome,[4],inactive
same,outcome,[5],inactive
same,Potency,[6],inactive
CC(=O)OC(C)(C)C,Potency,[1],inactive
same,Potency,[2],inactive
same,outcome,[3],inactive
same,outcome,[4],inactive
same,outcome,[5],inactive
same,Potency,[7],inactive
same,Potency,[6],inactive
CCCCc1ccc2cccc(S(=O)(=O)O)c2c1,Potency,[1],inactive
same,Potency,[2],inactive
same,outcome,[4],inactive
same,Potency,[8],inactive
same,Potency,[9],inactive
same,outcome,[5],inactive
same,Potency,[7],inactive
same,Potency,[6],inactive
CC(C=O)Cc1ccc(C(C)C)cc1 (stereo not drawn),Potency,[1],inactive
same,Potency,[2],inactive
same,outcome,[4],inactive
same,Potency,[8],inactive
same,Potency,[9],inactive
same,outcome,[5],inactive
CCOC(=O)[C@H](CCc1ccccc1)N[C@@H](C)C(=O)N1CCC[C@H]1C(=O)O,Potency,[1],inactive
same,Potency,[2],inactive
same,outcome,[3],inactive
same,outcome,[4],inactive
same,outcome,[5],inactive
same,Potency,[7],inactive
same,Potency,[6],inactive
O=[N+]([O-])c1ccc(Oc2ccc([N+](=O)[O-])cc2)cc1,Potency,[1],inactive
same,Potency,[2],inactive
same,outcome,[4],inactive
same,Potency,[8],inactive
same,Potency,[9],inactive
same,outcome,[5],inactive
same,Potency,[7],inactive
same,Potency,[6],inactive
COCc1ccc(COC)cc1,Potency,[1],inactive
same,Potency,[2],inactive
same,outcome,[4],inactive
same,Potency,[8],inactive
same,Potency,[9],inactive
same,outcome,[5],inactive
CNc1ncnc2nc[nH]c12,Potency,[1],inactive
same,Potency,[2],inactive
same,outcome,[3],inactive
same,outcome,[4],inactive
same,outcome,[5],inactive
same,Potency,[6],inactive
CC(C)(C)C(=O)/C=C/c1ccc(Cl)cc1,Potency,[1],inactive
same,Potency,[2],25.2 µM (active)
same,outcome,[4],inactive
same,Potency,[8],inactive
same,Potency,[9],inactive
same,outcome,[5],inactive
same,Potency,[7],inactive
same,Potency,[6],inactive
C1COCCO1,Potency,[1],inactive
same,Potency,[2],inactive
same,outcome,[3],inactive
same,outcome,[4],inactive
same,outcome,[5],inactive
same,Potency,[6],inactive
CC(C)(C)N(CCO)CCO,Potency,[1],inactive
same,Potency,[2],inactive
same,outcome,[4],inactive
same,Potency,[8],inactive
same,Potency,[9],inactive
same,outcome,[5],inactive
CCCOCC(C)OCC(C)O (stereo not drawn),Potency,[1],inactive
same,outcome,[3],inactive
same,outcome,[4],inactive
same,outcome,[5],inactive
same,Potency,[6],inactive
C#CC(C)(O)CC(C)C (stereo not drawn),Potency,[1],inactive
same,Potency,[2],inactive
same,outcome,[4],inactive
same,Potency,[8],inactive
same,Potency,[9],inactive
same,outcome,[5],inactive
same,Potency,[7],inactive
same,Potency,[6],inactive
CC(C)c1cccc(C(C)C)c1N,Potency,[1],inactive
same,Potency,[2],inactive
same,outcome,[4],inactive
same,Potency,[8],inactive
same,Potency,[9],inactive
same,outcome,[5],inactive
same,Potency,[6],inactive
C1CCCCCCCCCCC1,"viability change, negative = cytotoxic",[1],0.43% [at 19 µM]
same,"activity change, negative = inhibition",[2],-7.22% [at 23.6 µM]
same,"activity change, negative = cytotoxicity",[4],-6.25% [at 19 µM]
same,"viability change, negative = cytotoxic",[5],11% [at 19 µM]
same,activation,[6],0.749% [at 19 µM]
O=C(O)CCNC(=O)c1ccc(N=Nc2ccc(O)c(C(=O)O)c2)cc1,Potency,[2],30.9 µM (active)
same,outcome,[3],inactive
same,outcome,[4],inactive
same,Potency,[8],inactive
same,outcome,[5],inactive
CCN1CCN(c2cc3c(cc2F)c(=O)c(C(=O)O)cn3C2CC2)CC1,Potency,[1],inactive
same,Potency,[2],inactive
same,outcome,[4],inactive
same,Potency,[8],inactive
same,outcome,[5],inactive
CC1CCN(CCCC(=O)c2ccc(F)cc2)CC1,Potency,[1],inactive
same,outcome,[4],inactive
same,Potency,[8],inactive
same,Potency,[9],inactive
same,outcome,[5],inactive
same,Potency,[7],inactive
same,Potency,[6],inactive
O=C(O)Cc1cc(I)c(Oc2cc(I)c(O)c(I)c2)c(I)c1,Potency,[1],inactive
same,outcome,[3],inactive
same,outcome,[4],inactive
same,Potency,[8],inactive
same,Potency,[9],inactive
same,outcome,[5],inactive
CC(=O)O[C@H](CC(=O)[O-])C[N+](C)(C)C,Potency,[1],inactive
same,Potency,[2],inactive
same,outcome,[4],inactive
same,outcome,[5],inactive
same,Potency,[6],inactive
O=C1C(CCS(=O)c2ccccc2)C(=O)N(c2ccccc2)N1c1ccccc1 (stereo not drawn),Potency,[1],inactive
same,outcome,[3],inactive
same,outcome,[4],inactive
same,Potency,[8],inactive
same,Potency,[9],inactive
same,outcome,[5],inactive
CCCCC=O,Potency,[1],inactive
same,Potency,[2],inactive
same,outcome,[4],inactive
same,outcome,[5],inactive
CC(C)c1cccc(O)c1,Potency,[1],inactive
same,outcome,[3],inactive
same,outcome,[4],inactive
same,Potency,[8],inactive
same,Potency,[9],inactive
same,outcome,[5],inactive
same,Potency,[7],inactive
same,Potency,[6],inactive
